RE007 growth inh: qHTS Assay for Inhibitors of the HIV-1 protein Vpr; Potency, µM (doses to about 92.2 µM), inactives show at the top dose activity change, negative = less growth, hits mostly inhibitors; S. pombe RE007 Vpr strain, BacTiter-Glo ATP luminescence, 24 h; hit rate 0.21% among 360,000; AID 651644, 2012; active means well fitted falling curve with a large enough effect; inconclusive means small, poorly fitted or top-dose-only effect; inactive means no such curve, though single readings can be large or run the other way; further: on the % scale 0 is the no-effect control and ±100 the full control effect; nearly all actives have a fitted effect of over 50% in size
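Fission yeast RE007 carrying one integrated HIV-1 vpr copy, seeded at OD 0.01 in PMG+AL medium with 23 nL pinned compound. Grown 24 h at 30 degrees; viability read by BacTiter-Glo luminescence after 5 min.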
TbPYK inhibitor: qHTS of Trypanosoma Brucei Inhibitors; pyruvate kinase (Trypanosoma brucei), Q57TT1; TbPYK enzyme, Kinase-Glo Plus ATP luminescence, 45 min; Potency, µM (highest dose often 76.8 µM), inactives show at the highest dose activity, negative = inhibition, usual class: inhibitors; hit rate 0.12% among 410,000; AID 624173, 2012; further: on the % scale 0 is the no-effect control and ±100 the full control effect; nearly all actives have a fitted effect of over 50% in size
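Activity of T. brucei pyruvate kinase was followed by Kinase-Glo Plus luminescence after the enzyme reacted 45 min at room temperature with 130 uM ADP (final) and substrate. Test compounds were added before ADP at multiple concentrations.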
Sm TGR inh: qHTS Assay for the Inhibitors of Schistosoma Mansoni Peroxiredoxins | AID 485364, 2010 | hit rate 3% among 360,000 | Potency, µM (top dose mostly 114 µM), inactives show top-dose activity change, negative = inhibition, hits mostly inhibitors | purified TGR, DTNB reduction, TNB absorbance 405 nm; further: on the % scale 0 is the no-effect control and ±100 the full control effect; nearly all actives have a fitted effect of over 60% in size
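TGR 20 nM + NADPH 100 uM (dispensed conc.), cpd preinc 15 min RT; start with NADPH (500 uM addition) then DTNB (15 mM addition). Kinetic TNB absorbance, 405 nm filter. Four-parameter Hill fit across titration.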
FBPA Giardia inh: qHTS Assay for Inhibitors of Fructose-1,6-bisphosphate Aldolase from Giardia Lamblia | A8B2U2 | purified Giardia FBPA | Potency, µM (titrated, usually from 59.6 µM), without a hit: at the highest dose activity, negative = inhibition, most hits filed as inhibitors | hit rate 0.71% among 290,000; further: on the % scale 0 is the no-effect control and ±100 the full control effect; nearly all actives have a fitted effect of over 55% in size
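40 nM FBPA preincubated 10 min at RT with compound (up to 57.5 uM final), then substrate plus GAPDH/TPI/NAD/arsenate coupling and diaphorase/resazurin added. Fluorescence read after 20 min at RT, 525/598 nm.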
NS1 function inh: qHTS Assay for Inhibitors of Influenza NS1 Protein Function; Potency, µM (highest dose often 46.1 µM), without a hit: at the top dose activity, positive = more growth; hit rate 0.4% among 270,000; calls by dose curve; further: actives are rising curves; nearly all actives have a fitted effect of over 50% in size
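Recovery from NS1-induced slow growth read by OD600 in budding yeast switched to galactose assay medium (pH 6.0, -URA) at 1:100 dilution. Compound 23 nl per well; the matching strain lacking NS1 serves as control.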
LmPK inh: qHTS Assay for Inhibitors of Leishmania Mexicana Pyruvate Kinase (LmPK); Q27686; Potency, µM (doses to about 57.5 µM), for the others: at the top dose activity change, negative = inhibition, usual class: inhibitors; purified LmPK, Kinase-Glo ATP luminescence, 1 h; hit rate 0.37% among 290,000; further: on the % scale 0 is the no-effect control and ±100 the full control effect
Target sequence (Q27686 whole entry, looked up): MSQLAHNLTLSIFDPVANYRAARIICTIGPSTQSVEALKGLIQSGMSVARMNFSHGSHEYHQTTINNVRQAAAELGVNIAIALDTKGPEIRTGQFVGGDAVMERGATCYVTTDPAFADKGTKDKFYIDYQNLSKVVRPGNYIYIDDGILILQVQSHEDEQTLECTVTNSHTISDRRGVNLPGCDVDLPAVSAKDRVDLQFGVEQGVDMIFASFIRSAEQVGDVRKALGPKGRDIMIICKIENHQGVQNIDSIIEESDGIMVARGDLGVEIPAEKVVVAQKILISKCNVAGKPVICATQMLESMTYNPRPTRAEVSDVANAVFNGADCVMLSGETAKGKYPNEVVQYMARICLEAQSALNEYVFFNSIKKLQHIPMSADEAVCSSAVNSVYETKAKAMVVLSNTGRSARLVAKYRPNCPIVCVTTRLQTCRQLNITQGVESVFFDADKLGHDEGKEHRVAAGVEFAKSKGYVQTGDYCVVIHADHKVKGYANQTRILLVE
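Purified LmPK (0.1 nM) with 0.5 mM PEP and 0.1 mM ADP in imidazole buffer pH 7.2 with MgCl2/KCl, 1 h at room temperature. ATP formed was read by luciferase luminescence and normalized to no-enzyme and uninhibited controls.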
Starred values were filed as active, the others as inactive; ? = inconclusive; . = not tested or not shown. The list is not random: actives were taken first. Their share in the collection is about 3.5%. Unless noted, the call rests on the fitted dose curve; in most records, active means well fitted curve in the direction sought with a large enough effect; inconclusive means small, poorly fitted or top-dose-only effect, or another doubt; inactive means no such curve, though single readings can be large; an effect the other way counts as inactive or inconclusive. Potency means the concentration at half of the fitted maximal effect.

SMILES	RE007 growth inh	TbPYK inhibitor	Sm TGR inh	FBPA Giardia inh	NS1 function inh	LmPK inh
CN1C(=O)CC(N2CCC(c3nc4ccccc4[nH]3)CC2)C1=O (stereo not given)	-16%	-2%	89µM*	-23%	6%	4%
COc1ccc(-n2nnnc2S(=O)(=O)Cc2ccc(C(=O)O)cc2)cc1	1%	2%	13µM*	12%	-43%	-7%
Cc1ccc(-c2cc(C(F)(F)F)n3nc(C(=O)Nc4ccc(Cl)cc4Cl)cc3n2)cc1	.	2%	-13%	.	.	.
NS(=O)(=O)c1ccc(CNC(=O)/C=C/c2ccco2)cc1	14%	?	1.6µM*	-6%	3%	0%
O=C(c1cc2ccccc2oc1=O)N(Cc1ccco1)Cc1cccs1	19%	-5%	28µM*	0%	-6%	3%
COc1ccc(C2C=C(c3cccs3)Nc3nc(CCCO)nn32)cc1 (stereo not given)	.	.	40µM*	-22%	1%	-3%
O=C1CC(N2CCC(c3nc4ccccc4[nH]3)CC2)C(=O)N1c1cccc(F)c1 (stereo not given)	40µM*	-1%	?	6%	.	-2%
CC(C)=CCC1=C(O)c2ccccc2C(=O)C1=O	.	.	.	1.1µM*	.	.
O=C(NCC(c1ccccc1)c1ccccc1)c1nn(-c2ccccc2F)nc1CO	.	3%	3%	.	.	.
CC(=O)NS(=O)(=O)c1ccc(NC(=O)c2cc(-c3ccc(C)c(C)c3)nc3ccccc23)cc1	4%	-3%	-13%	?	22%	2%
OCCCc1nc2n(n1)C(c1cccc(Cl)c1)C=C(c1ccccc1)N2 (stereo not given)	.	1%	-14%	.	.	.
Cc1onc(-c2ccccc2Cl)c1C(=O)Nc1ccc(CN2CCCC2)cc1	11%	-6%	79µM*	-29%	6%	0%
Cc1cc(C(N)=O)c2ccccc2n1	5%	-12%	-16%	0%	3%	2%
Cc1ccc(C(=O)Nc2ccc(S(=O)(=O)NCc3ccco3)cc2)cc1	14%	-3%	50µM*	-4%	-4%	10%
Nc1nnnn1/N=C/c1ccc(O)cc1	-19%	-8%	-10%	5%	-4%	16µM*
O=C1CS/C(=N/N=C/c2ccccc2)N1Cc1ccco1	-22%	5%	40µM*	0%	-8%	0%
CO[C@@]1(NC(=O)CSC[C@@H](N)C(=O)O)C(=O)N2C(C(=O)O)=C(CSc3nnnn3C)CS[C@@H]21	.	-1%	.	.	.	.
CN(CC(=O)Nc1ccccn1)S(=O)(=O)c1ccc(Cl)cc1	5%	-2%	-5%	-2%	-1%	4%
O=C(CCS(=O)(=O)c1cccc2nonc12)N1CCCc2ccccc21	16%	2%	35µM*	4%	0%	-1%
Cc1ccc(C(=O)OCC(=O)Nc2ccccc2)cc1NC(=O)c1ccco1	8%	0%	0%	0%	2%	-4%
COc1cccc(Oc2nc3c(c(=O)n(Cc4ccccc4Cl)c(=O)n3C)n2C)c1	.	6%	6%	.	.	.
Cc1nc([N+](=O)[O-])c(Br)n1Cc1ccc(Cl)c(Cl)c1	41%	-4%	9%	1%	.	12%
CCOC(=O)c1sc(N(Cc2ccccc2)C(=O)CCl)nc1C	-2%	-11%	25µM*	.	-8%	0%
O=C(c1ccco1)n1c(=S)nc2ccccn21	-4%	-19%	50µM*	?	-6%	14µM*
CC(=O)[C@H]1[C@H]([C@H](O)[C@H](O)CO)O[C@](O)(C(=O)O)C[C@@H]1O	-5%	4%	13µM*	.	.	.
Cc1nonc1C(=O)N/N=C/c1ccc(O)c(O)c1	?	?	6%	?	5%	13µM*

Screening data: PubChem BioAssay, National Center for Advancing Translational Sciences (NCATS)
